Results reported in PubChem BioAssay (NCI).
Values joined by “and” are separate entries in the source; they are usually repeats but may differ in a detail not shown here. Identical values can stand only once. This is part of a sample that, as a whole, favours compounds with a hit. Of some 83,000 tested, about 20% had one in any assay.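 Growth was measured after 48 h exposure to one concentration of compound in 96-well plates. Values under 10 count as active.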 Unmarked numbers belong to inactive results. Active and inactive are the calls of the source.

The compounds below were run on MDA-MB-468 breast (assay: NCI-60 one-dose screen, 48 h (100 = growth as untreated, 0 = no growth, -100 = all killed)). Settings: 10 µM unless noted.

| SMILES | growth |
| --- | --- |
| O=C(O)c1c(=O)cccc2ssc12 | -50.5% (active) |
| c1ccc2c(c1)oc1cc3c(cc12)nnc1cccn13 | 108% |
| COC(=O)C1(O)NC(=C(C#N)C#N)C(C#N)=C1C(=O)c1ccc(OC)c(OC)c1 (stereo not given) | 110% |
| c1ccc(NCc2ccc3c(c2)OCO3)cc1 | 104% and 97.7% |
| COc1ccc(/C=C/C(=O)c2cc(S(N)(=O)=O)c(OC)cc2OC)cc1 | -6.04% (active) |
| Cc1nc(C)c(C(=O)O)cc1C(=O)O | 109% |
| CC(=O)Nc1cccc(Nc2nc(N[C@@H](C)c3ccccc3)c3ccccc3n2)c1 | -39.8% (active) |
| COc1ccc(NC(=O)c2nc(-c3cc(OC)c(OC)c(OC)c3)n(-c3cccc4ccccc34)n2)cc1OC | 46.4% |
| O=c1oc2ccc(-c3ccc(F)cc3F)cc2c(=O)n1-c1cccc(C(F)(F)F)c1 | -12.8% (active) and -5.33% (active) |
| CCNC(=O)Oc1ccc(/C(=C(/C)Cc2ccc(OC)cc2)c2ccc(OCCN3CCCCC3)cc2)cc1 | 42.4% |
| CCN(CC)C(=O)O/N=C(/C)c1ccccc1 | 96.5% |
| C#C[C@]1(O)CC[C@H]2[C@@H]3CC=C4c5sc(Nc6cc(Cl)ccn6)nc5CC[C@]4(C)[C@H]3CC[C@@]21C | 28.6% |
| Cc1ccc(NC(=O)c2nc(S(C)(=O)=O)oc2-c2ccc(F)cc2)cc1Nc1ccc2ncn(C)c(=O)c2c1 | 16.8% |
| NCC(=O)CCC(=O)O | 100% |
| CCCCNC(=O)Oc1ccc(/C(=C(\C)c2ccc(Cl)cc2)c2ccc(OCCN(CC)CC)cc2)cc1 | 71.8% |
